Measured values reported in PubChem BioAssay AID1159580 (chemical genetic matrix, 2015).
Among all 5,500 compounds or so, about 2,000 (36%) were called active. Inconclusive results (about 18%) are left out. Rule as the data show it: active = normalized growth mostly below about 0.91 (no sharp cut-off); inconclusive = no clear call, values can overlap the other calls; inactive = mostly above about 0.92. Some of the results follow.

Assay: chemical genetic growth profiling, strain panel (AID 1159580);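 also: tested at 20 µM; growth read once vehicle control cultures reached saturation at 30 °C; 1 = growth at the plate median or of vehicle wells; lower values mean less growth of the strain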
Details: S. cerevisiae deletion strains, growth OD

Measured: normalized growth

C[C@]12C[C@H](O)[C@H]3[C@@H](CCC4=CC(=O)CC[C@@]43C)[C@@H]1CC[C@@H]2C(=O)CO
inactive: locus YAL040C, strain CLN3, hits give low values 1.05 | locus YDR150W, strain NUM1, hits give low values 1 | locus YDR363W, strain ESC2, hits give low values 0.999 | locus YER002W, strain NOP16, hits give low values 1.01 | locus YGR078C, strain PAC10, hits give low values 1 | locus YNL175C, strain NOP13, hits give low values 1.02 | locus YNL197C, strain WHI3, hits give low values 1.02 | locus YNL224C, strain SQS1, hits give low values 1.02 | locus YOR083W, strain WHI5 (second series), hits give low values 1.02 | locus YPL241C, strain CIN2, hits give low values 1
